Measured values taken from PubChem BioAssay (NCATS).
Results filed as inconclusive are left out. The source made the active and inactive calls. Calls follow the shape of the dose curve; as a rule, active = well fitted curve in the direction sought with a large enough effect; inconclusive = small, poorly fitted or top-dose-only effect, or another doubt; inactive = no such curve, though single readings can be large or run the other way.

molecular target: Thioredoxin reductase 1, cytoplasmic (Rattus norvegicus) (UniProt O89049); assay: qHTS Assay for Substrates of Mammalian Selenoprotein Thioredoxin Reductase 1 (TrxR1) (AID 488772); settings: purified TrxR1, NADPH consumption substrate assay; series mostly up to 57.1 µM;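 also: a drop in NADPH fluorescence below the no-compound background marks a TrxR1 substrate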
Sequence (O89049 whole entry, looked up): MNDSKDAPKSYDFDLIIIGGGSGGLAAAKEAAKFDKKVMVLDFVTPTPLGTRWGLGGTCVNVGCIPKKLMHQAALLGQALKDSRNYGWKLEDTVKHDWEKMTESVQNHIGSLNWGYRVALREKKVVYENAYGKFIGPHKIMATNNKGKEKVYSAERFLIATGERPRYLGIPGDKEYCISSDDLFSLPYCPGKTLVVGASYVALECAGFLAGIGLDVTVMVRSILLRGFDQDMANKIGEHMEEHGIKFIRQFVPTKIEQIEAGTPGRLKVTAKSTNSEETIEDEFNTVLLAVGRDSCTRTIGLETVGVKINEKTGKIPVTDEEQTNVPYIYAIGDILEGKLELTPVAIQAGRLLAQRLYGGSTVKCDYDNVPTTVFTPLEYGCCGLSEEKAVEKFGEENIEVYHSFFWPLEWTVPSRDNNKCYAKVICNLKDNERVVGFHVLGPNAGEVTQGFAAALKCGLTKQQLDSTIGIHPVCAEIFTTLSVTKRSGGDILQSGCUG
Text: The selenoprotein thioredoxin reductase (TrxR; EC 1.8.1.9) is a FAD containing homodimeric pyridine nucleotide-disulfide oxidoreductase with many cellular roles. Together with NADPH and its prime substrate thioredoxin (Trx), the enzyme forms the core of the Trx system. The mammalian Trx system exerts a wide spectrum of functions including redox regulation, antioxidant defense, regulation of transcription factors as well as support of cell growth and replication. Many of these functions involve the reduction of Trx, which may subsequently reduce a number of different substrates including ribonucleotide reductase, peroxiredoxins or NFkB. Mammalian TrxR itself also has a broad substrate specificity, reducing both protein and non-protein substrates, including low molecular weight compounds such as dehydroascorbate, lipoic acid, ubiquinone, and juglone. In addition, several drugs in clinical use for anticancer treatment are indeed known to target TrxR1.
This BioAssay is a validation of an NADPH fluorescence-based, dual-purpose qHTS rTrxR1 assay designed to find potential inhibitors and substrates of rTrxR1. For this particular BioAssay, actives are potential substrates. See related BioAssay for inhibitors data deposition.
Assay protocol: 2 uL of reagents (buffer in column 4 as negative control and 90 nM rTrxR1 in columns 1-3 and 5-48) were dispensed into Greiner black solid-bottom 1,536-well assay plates, followed by 1 uL of NADPH (400 uM final concentration) to each well. The plates were centrifuged at 1000 rpm for 15 seconds and subsequently incubated for 5 min at room temperature (~22 deg C) to allow for rTrxR1 reduction. Compounds (23 nL) were then transferred via Kalypsys pin tool equipped with 1536-pin array (10 nL slotted pins, V&P Scientific, San Diego, CA). In addition, a duplicate 2-fold serial dilution of the control compounds auranofin, a known gold-based TrxR1 inhibitor, and juglone (5-hydroxy-1,4-naphthoquinone), a natural TrxR1 substrate, were pin-transferred to columns 2 and 3, respectively. After incubation for 15 min at room temperature (~22 deg C), 1 uL of selenite (400 uM final concentration) were dispensed to each well. The plate was immediately transferred to a ViewLux high-throughput CCD imager (PerkinElmer), wherein kinetic measurements of NADPH fluorescence (Ex 340 nm, Em 450 nm) were acquired (8 minute kinetic read, see Table 1). Read 1 was utilized to assess the capacity of a compound to serve as an rTrxR1 substrate, i.e. a decrease in NADPH fluorescence compared to the no-compound background is an indication of a substrate behavior for that particular compound. For inhibitory activity of a compound, delta values, computed as the difference in fluorescence intensity between the first and last reads of an 8-minute time kinetic window, were used. All reagents were diluted in an assay buffer consisting of 50 mM Tris-HCl, pH 7.5, 2 mM EDTA, and 0.01% Tween-20.
Throughout the screen, reagent bottle and all liquid lines were made light-tight to minimize reagent degradation. All screening operations were performed on a fully integrated robotic system (Kalypsys, San Diego, CA) containing one RX-130 and two RX-90 anthropomorphic robotic arms (Staubli, Duncan, SC). Library plates were screened starting from the lowest and proceeding to the highest concentration, and a 'double-pinning' step of the highest concentration was required to access higher concentrations of compounds. Vehicle-only plates, with DMSO being pin-transferred to the columns 5-48, were inserted uniformly at the beginning and the end of each library in order to monitor and record any shifts in the background, which can be affected by reagent dispensers or loss in enzyme activity over time. Screening data were corrected, normalized, and concentration-effect relationships were derived by using publicly-available curve fitting algorithms developed in-house (http://ncgc.nih.gov/pub/openhts).

| Compound | outcome |
| --- | --- |
| CCOC(=O)c1ncn2c1[C@@H]1CCCN1C(=O)c1cc(OC)ccc1-2 | inactive |
| C=CCN1C[C@@H](C)N([C@H](c2ccc(C(=O)N(CC)CC)cc2)c2cccc(OC)c2)C[C@@H]1C | inactive |
| CCCn1c(C)c(C(=O)c2ccc3ccccc3c2)c2ccccc21 | inactive |
| C[C@H](N)Cc1cccc(C(F)(F)F)c1 | inactive |
| C=CCN1CCc2cccc3c2[C@H]1Cc1ccc(O)c(O)c1-3 | inactive |
| CCCN1CCc2cc(O)cc3c2[C@H]1Cc1ccc(O)c(O)c1-3 | inactive |
| CNc1ccc2oc(C[C@H]3O[C@@]4(CC[C@H]3C)O[C@H]([C@H](C)C(=O)c3ccc[nH]3)[C@H](C)C[C@H]4C)nc2c1C(=O)O | inactive |
| CCCN(CCC)CCc1c[nH]c2ccc(C(N)=O)cc12 | inactive |
| CC(=O)OCC1=C(C(=O)O)N2C(=O)[C@@H](NC(=O)CCC[C@@H](N)C(=O)O)[C@H]2SC1 | inactive |
| NC(CCCCCP(=O)(O)O)C(=O)O (stereo not given) | inactive |
| N[C@@]1(C(=O)O)CC[C@@H](C(=O)O)C1 | inactive |
| CCn1cnc2c(Nc3cccc(Cl)c3)nc(N[C@@H]3CCCC[C@@H]3N)nc21 | inactive |
| COc1ccc2c(c1)c(CCN1CCOCC1)c(C)n2C(=O)c1cccc(Cl)c1Cl | inactive |
| CCCN1CCc2cccc3c2[C@H]1Cc1ccc(O)c(O)c1-3 | inactive |
| C=CCN1CCC23c4c5ccc(O)c4O[C@H]2C(=O)CC[C@@]3(O)C1C5 (stereo not given in full) | inactive |
| N[C@@H](CCl)C(=O)O | inactive |
| NC(C(=O)O)c1cc(=O)[nH]o1 (stereo not given) | inactive |
| Cc1sc2ccccc2c1CC1=NCCN1 | inactive |
| CCCN(CCC)[C@@H]1CCc2cccc(O)c2C1 | inactive |
| O=[N+]([O-])c1cc(O)c(O)c([N+](=O)[O-])c1 | inactive |

| Compound | outcome |
| --- | --- |
| CP(=O)(O)C1=CCNCC1 | inactive |
| NC(Cc1ccc(N(CCCl)CCCl)cc1)C(=O)O (stereo not given) | inactive |
| CN(N=O)c1cc(O)ccc1O | inactive |
| C[N+](C)(C)CC#CCOC(=O)Nc1cccc(Cl)c1 | inactive |
| N[C@@H](Cn1oc(=O)[nH]c1=O)C(=O)O | inactive |
| C=CCN1CC[C@]23c4c5ccc(O)c4O[C@@H]2/C(=N/N=C2\CC[C@@]4(O)C6Cc7ccc(O)c8c7[C@@]4(CCN6CC=C)[C@@H]2O8)CC[C@@]3(O)C1C5 | inactive |
| COc1ccc2c(c1)C13CCCCC1C(C2)N(C)CC3 (stereo not given) | inactive |
| O=S1(=O)N(CCN2CC=C(c3c[nH]c4cc(F)ccc34)CC2)c2cccc3c2N1CCC3 | inactive |
| COc1ccc2c(c1O)-c1cccc3c1[C@@H](C2)N(C)CC3 | inactive |
| COc1ccc2c(c1)[C@@]13CCCC[C@H]1[C@@H](C2)NCC3 | inactive |
| NNC(=O)c1ccc(O)cc1 | inactive |
| CN1C2CCC1CC(OC(c1ccccc1)c1ccccc1N)C2 (stereo not given) | inactive |
| CCCN(CCC)[C@H]1CCc2c(F)ccc(O)c2C1 | inactive |
| N[C@@H](Cn1ccc(=O)[nH]c1=O)C(=O)O | inactive |
| C[C@@H]1O[C@@H](O[C@H]2C[C@@H](O)[C@]3(CO)[C@@H]4C(CC[C@]3(O)C2)[C@@]2(O)CC[C@H]([C@@H]3COC(=O)C3)[C@@]2(C)C[C@H]4O)[C@H](O)[C@H](O)[C@H]1O (stereo not given in full) | inactive |
| CC1(C(=O)O)C2CCC(O2)C1(C)C(=O)O (stereo not given) | inactive |
| CCCN(CCC)CCc1ccc(O)c(O)c1 | inactive |
| O=C1CC[C@@]2(O)C3Cc4ccc(O)c5c4C2(CCN3CC2CC2)[C@H]1O5 (stereo not given in full) | inactive |
| CC(=O)NBr | inactive |
| CN1CC[C@@]2(C)c3cc(O)ccc3N(C)C12 (stereo not given in full) | inactive |
